A short description of test [1]: AP1 Signaling Pathway (AID 357; active = well fitted curve in either direction with a large enough effect, not every such curve was filed as active;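 note: ME-180 reporter cells stimulated with EGF at its EC50 level; % is set by controls: 0 for no effect and ±100 for the full control effect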). A digest of the protocol:
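First, ME-180 AP-1-bla cells were cultured overnight at 37 °C in low-serum Opti-MEM. Next, titrated compounds with EC50 EGF were incubated 5 hours. Finally, CCF4 was added for 2.5 hours and the 460/530 nm ratio recorded.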

For test [2], the target named is Glucocorticoid receptor (Homo sapiens) (UniProt P04150). Kind of test: GR-GFP Redistribution (AID 450;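 active = compounds whose dose series gives a full or clear partial fitted curve of increased nuclear translocation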; note: potency is the fitted concentration of half-maximal effect). The conditions noted are these: U2OS GR-GFP nuclear translocation, laser cytometry, 2 h.
Sequence of Glucocorticoid receptor (Homo sapiens) (P04150 whole entry, looked up): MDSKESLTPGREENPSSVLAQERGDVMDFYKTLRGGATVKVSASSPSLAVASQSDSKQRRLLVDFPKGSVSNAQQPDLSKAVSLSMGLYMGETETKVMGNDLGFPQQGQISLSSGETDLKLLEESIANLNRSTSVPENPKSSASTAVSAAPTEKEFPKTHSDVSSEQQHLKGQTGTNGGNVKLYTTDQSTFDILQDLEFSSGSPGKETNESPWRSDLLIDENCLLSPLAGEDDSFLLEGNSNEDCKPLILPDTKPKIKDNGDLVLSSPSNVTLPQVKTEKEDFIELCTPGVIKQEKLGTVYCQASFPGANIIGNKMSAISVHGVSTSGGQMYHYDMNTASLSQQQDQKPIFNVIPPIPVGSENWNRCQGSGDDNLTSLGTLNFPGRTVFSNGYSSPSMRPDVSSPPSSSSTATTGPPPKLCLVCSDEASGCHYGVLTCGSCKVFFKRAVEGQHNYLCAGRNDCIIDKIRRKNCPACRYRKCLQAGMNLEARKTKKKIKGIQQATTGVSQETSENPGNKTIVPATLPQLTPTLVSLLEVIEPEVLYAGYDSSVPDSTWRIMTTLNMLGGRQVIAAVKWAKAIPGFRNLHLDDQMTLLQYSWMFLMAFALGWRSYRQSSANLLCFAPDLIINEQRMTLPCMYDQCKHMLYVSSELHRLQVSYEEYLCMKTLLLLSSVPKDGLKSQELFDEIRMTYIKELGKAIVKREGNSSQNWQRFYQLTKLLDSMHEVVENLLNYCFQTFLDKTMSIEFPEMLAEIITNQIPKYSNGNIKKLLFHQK
Test [3] shares this target. The test can be described thus: GR-EFC Redistribution (AID 451; calls by dose curve; note: potency is the fitted concentration of half-maximal effect). To be noted: CHO-K1 GR-EFC translocation, beta-gal luminescence, 2 h. In outline:
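CHO-K1 cells expressing nuclear EA and GR-ED fragments of b-gal; compounds titrated up to 46 uM final, 2 h at 37 C. GR nuclear translocation read as complemented b-gal luminescence after 1 h RT detection.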

For test [4], the target named is Mitogen-activated protein kinase 10 (Mus musculus) (UniProt Q61831). The test can be described thus: JNK3 AlphaScreen Assay (AID 530; active = well fitted curve in either direction with a large enough effect, not every such curve was filed as active;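 note: kinase came from lysate of stimulated human HepG2 cells; signal reports phosphorylation of biotinylated GST-cJun 1-79 at Ser73 with 10 µM ATP; % is set by controls: 0 for no effect and ±100 for the full control effect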). In outline:
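HepG2 lysate (IL-1b/TNFa pre-activated) + biotin-GST-cJun 1-79 + anti-pSer73 cJun; cpd titration, 15 min RT; ATP 10 uM start; Tris pH 7.6, MgCl2, DTT, vanadate; beads in EDTA buffer; AlphaScreen.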
Background: Alpha assays give light when donor and acceptor beads are brought close together.

Test [5] addresses 3',5'-cyclic-AMP phosphodiesterase 4B (Homo sapiens) (UniProt Q07343). Kind of test: qHTS Assay for Inhibitors of PDE-IV (AID 607; active = well fitted activation curve with a large enough effect in the main read-out, with a control signal flat, not every such curve was filed as active; note: % of control where 0% means no effect). In outline:
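Live HEK293 cells with a modified cyclic nucleotide-gated (CNG) channel report intracellular cAMP via membrane-potential dye fluorescence (ex 535/em 590 nm). Endogenous PDE-IV was targeted. Compounds were tested at up to 22.9 uM final; RO 20-1724 100 uM served as control.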
(In general: Quantitative high-throughput screening tests each substance at several concentrations.)

A short description of test [6]: qHTS Assay for Lipid Storage Modulators (AID 1519; calls by dose curve). The conditions noted are these: Drosophila S3 cells, BODIPY lipid droplet/cell ratio, laser cytometry, cells loaded with oleic acid. In outline: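 Cells seeded at 5,000 per well were treated with compounds over a concentration series and loaded with oleic acid (400 uM, as added). Lipid droplet fluorescence (488 nm excitation, 500-530 nm channel) was read by laser-scanning cytometry and normalized to 20 uM Triacsin C.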

The target of test [7] is Ubiquitin carboxyl-terminal hydrolase 1 (Homo sapiens) (UniProt O94782). The test can be described thus: Inhibitors of USP1/UAF1: Pilot qHTS (AID 504865).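 Note: rhodamine fluorescence freed from ubiquitin-rhodamine substrate followed over time; top concentration of the series differs between compounds; % is set by controls: 0 for no effect and ±100 for the full control effect; nearly all actives have a fitted effect of over 35% in size.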 A digest of the protocol: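 1nM USP1/UAF1 + cpd, 15 min RT; start w/ Ub-Rho 150nM final; kinetic FL 480/540 nm, 6 reads q60 s. Buffer 50mM HEPES pH 7.8, 0.5mM EDTA, 1mM TCEP, 0.01% Tween-20, 0.1 mg/ml BSA.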
Sequence of Ubiquitin carboxyl-terminal hydrolase 1 (Homo sapiens) (O94782 whole entry, looked up): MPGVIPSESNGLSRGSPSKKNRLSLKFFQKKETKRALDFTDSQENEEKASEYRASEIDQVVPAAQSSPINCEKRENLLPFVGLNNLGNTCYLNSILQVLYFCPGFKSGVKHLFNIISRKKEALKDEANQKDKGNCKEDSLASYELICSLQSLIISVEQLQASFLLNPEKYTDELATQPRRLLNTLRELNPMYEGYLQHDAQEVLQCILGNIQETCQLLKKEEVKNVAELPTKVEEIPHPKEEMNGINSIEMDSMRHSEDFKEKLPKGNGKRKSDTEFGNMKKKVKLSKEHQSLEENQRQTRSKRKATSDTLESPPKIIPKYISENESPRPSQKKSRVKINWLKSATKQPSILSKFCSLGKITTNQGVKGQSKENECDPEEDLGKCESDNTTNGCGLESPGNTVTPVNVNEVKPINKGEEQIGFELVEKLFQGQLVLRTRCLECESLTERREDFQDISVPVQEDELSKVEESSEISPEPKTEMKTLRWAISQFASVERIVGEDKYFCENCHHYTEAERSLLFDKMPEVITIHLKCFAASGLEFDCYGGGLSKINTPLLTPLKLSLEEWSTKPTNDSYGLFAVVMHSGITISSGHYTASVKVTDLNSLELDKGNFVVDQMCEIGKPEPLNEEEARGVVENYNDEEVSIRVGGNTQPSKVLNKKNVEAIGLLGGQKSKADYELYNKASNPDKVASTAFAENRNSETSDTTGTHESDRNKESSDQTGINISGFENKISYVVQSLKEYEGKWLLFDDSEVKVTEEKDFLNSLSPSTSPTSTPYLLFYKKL
Test [8] is described as follows: NFAT Signaling Pathway (AID 444; active = well fitted curve in either direction with a large enough effect, not every such curve was filed as active;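 note: carbachol stimulus at about its EC50 of 1 µM final; % is set by controls: 0 for no effect and ±100 for the full control effect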). The conditions noted are these: Jurkat NFAT-bla M1, carbachol, beta-lactamase ratio, 5 h; at 17.2 µM (top of the series) unless noted. A digest of the protocol: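 Jurkat cells with NFAT-driven β-lactamase reporter and co-expressed M1 receptor, stimulated with carbachol (final 1 uM, ~EC50), compound titration, 5 h at 37 °C. CCF4 loaded 1 h at RT; 460/530 nm ratio gave %activity and AC50.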

Test [9] can be described thus: Stat Signaling Pathway (AID 446; active = well fitted curve in either direction with a large enough effect, not every such curve was filed as active;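 note: ME-180 cervical cancer cells given 40 pM IL-6 alongside compound; SIE-controlled beta-lactamase reporter measured as 460/530 nm FRET emission ratio; % is set by controls: 0 for no effect and ±100 for the full control effect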). In outline: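 Overnight-plated ME-180 cells bearing a STAT Inducible Element beta-lactamase reporter; 5 h co-exposure to compound and 40 pM IL-6; values normalized to 300 pM IL-6 and 125 nM JAK inhibitor controls.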
Test [10] addresses ATP-dependent 6-phosphofructokinase (Trypanosoma brucei brucei) (UniProt O15648). Kind of test: qHTS Assay to Find Inhibitors of T. brucei phosphofructokinase: hit validation (AID 492961). A digest of the protocol:
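Compounds titrated; %activity normalized to 0x and 1x enzyme controls, curve-fitted. Readout: ADP-Glo luminescence after 45 min room-temperature reaction of 1.25 nM PFK, 0.1 mM ATP, 0.5 mM F6P, pH 8.0.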

The target in test [11] is Luciferin 4-monooxygenase (Photinus pyralis) (UniProt P08659). The test can be described thus: Biochemical firefly luciferase enzyme assay for NPC (AID 624030).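 Note: purified P. pyralis luciferase at 10 nM with luciferin and ATP substrate; 0% = DMSO and -100% = full luciferase inhibition by PTC124 control; nearly all actives have a fitted effect of over 70% in size.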 A digest of the protocol: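 Purified P. pyralis luciferase at 10 nM in 50 mM Tris Acetate (final), luminescence read within 5 minutes of enzyme addition to compounds. Activity normalised to PTC124 versus DMSO; concentration-response curves classed by r2, magnitude and activity.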
Sequence of Luciferin 4-monooxygenase (Photinus pyralis) (P08659 whole entry, looked up): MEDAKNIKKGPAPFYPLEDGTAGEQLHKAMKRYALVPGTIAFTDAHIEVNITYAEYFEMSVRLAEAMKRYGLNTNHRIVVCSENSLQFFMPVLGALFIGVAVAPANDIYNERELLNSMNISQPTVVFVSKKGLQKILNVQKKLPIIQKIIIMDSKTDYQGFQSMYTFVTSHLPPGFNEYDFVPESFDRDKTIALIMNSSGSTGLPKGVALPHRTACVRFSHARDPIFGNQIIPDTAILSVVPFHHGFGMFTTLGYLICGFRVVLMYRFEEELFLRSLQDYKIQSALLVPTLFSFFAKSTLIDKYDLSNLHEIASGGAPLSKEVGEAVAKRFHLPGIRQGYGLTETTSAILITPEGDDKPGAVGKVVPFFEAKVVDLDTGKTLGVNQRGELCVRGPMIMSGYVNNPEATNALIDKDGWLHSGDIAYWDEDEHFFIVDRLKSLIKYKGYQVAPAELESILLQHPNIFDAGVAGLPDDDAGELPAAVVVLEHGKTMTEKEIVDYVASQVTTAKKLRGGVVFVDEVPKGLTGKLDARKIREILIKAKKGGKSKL

The nature of test [12]: qHTS profiling for inhibitors of Plasmodium falciparum proliferation (AID 504749).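 For activity, negative = inhibition: 0% = DMSO vehicle and full inhibition = artemisinin control.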 For all read-outs here: nearly all actives have a fitted effect of over 60% in size. Note: potency is the fitted concentration of half-maximal effect. The conditions noted are these: P. falciparum in erythrocytes, SYBR Green DNA, 72 h; for activity, negative = inhibition: at 12.8 µM (top of the series). A digest of the protocol:
(§1)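 SYBR Green fluorescence (ex 485 nm, em 535 nm) reports parasite DNA after 72 h compound exposure of infected red cells at 0.3% parasitemia, 2.5% hematocrit; signal normalized to 0.29 uM artemisinin and vehicle wells.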

In another test the test system is CP217. The description is as above. The conditions noted are these: P. falciparum in erythrocytes, SYBR Green DNA, 72 h; series mostly up to 12.8 µM. In outline: as §1
Another test concerns CP238. The description is as above. The conditions noted are these: P. falciparum in erythrocytes, SYBR Green DNA, 72 h; series mostly up to 12.8 µM. In outline:
as §1

Another test has as its system CP252. Described as above. To be noted: P. falciparum in erythrocytes, SYBR Green DNA, 72 h; series mostly up to 12.8 µM. A digest of the protocol:
as §1

The subject of a further test is HB3. The description is as above. To be noted: P. falciparum in erythrocytes, SYBR Green DNA, 72 h; series mostly up to 12.8 µM. In outline: as §1
For the next test, the system named is SC27B. The test is described as above. The conditions noted are these: P. falciparum in erythrocytes, SYBR Green DNA, 72 h; series mostly up to 12.8 µM. In outline: as §1
Another test deals with C2A. The description is as above. The conditions noted are these: P. falciparum in erythrocytes, SYBR Green DNA, 72 h; series mostly up to 12.8 µM. A digest of the protocol:
as §1

A further test has as its system CP250. Described as above. The conditions noted are these: P. falciparum in erythrocytes, SYBR Green DNA, 72 h; series mostly up to 12.8 µM. In outline:
as §1

Another test has as its system FAB9. The test is described as above. The conditions noted are these: P. falciparum in erythrocytes, SYBR Green DNA, 72 h; series mostly up to 12.8 µM. A digest of the protocol: as §1
Setting [13] is: measured here: cell count channel max response.
[14] abbreviates: measured here: lipid channel max response.

This note sets out measurements from PubChem BioAssay (NCATS).

Records with an inconclusive call do not appear. Activity calls are given as the source filed them. Unless noted, calls come from the whole dose curve; as a rule, active = well fitted curve in the direction sought with a large enough effect; inconclusive = small, poorly fitted or top-dose-only effect, or another doubt; inactive = no such curve, though single readings can be large; an effect the other way counts as inactive or inconclusive.

Sequence of 3',5'-cyclic-AMP phosphodiesterase 4B (Homo sapiens) (Q07343 whole entry, looked up): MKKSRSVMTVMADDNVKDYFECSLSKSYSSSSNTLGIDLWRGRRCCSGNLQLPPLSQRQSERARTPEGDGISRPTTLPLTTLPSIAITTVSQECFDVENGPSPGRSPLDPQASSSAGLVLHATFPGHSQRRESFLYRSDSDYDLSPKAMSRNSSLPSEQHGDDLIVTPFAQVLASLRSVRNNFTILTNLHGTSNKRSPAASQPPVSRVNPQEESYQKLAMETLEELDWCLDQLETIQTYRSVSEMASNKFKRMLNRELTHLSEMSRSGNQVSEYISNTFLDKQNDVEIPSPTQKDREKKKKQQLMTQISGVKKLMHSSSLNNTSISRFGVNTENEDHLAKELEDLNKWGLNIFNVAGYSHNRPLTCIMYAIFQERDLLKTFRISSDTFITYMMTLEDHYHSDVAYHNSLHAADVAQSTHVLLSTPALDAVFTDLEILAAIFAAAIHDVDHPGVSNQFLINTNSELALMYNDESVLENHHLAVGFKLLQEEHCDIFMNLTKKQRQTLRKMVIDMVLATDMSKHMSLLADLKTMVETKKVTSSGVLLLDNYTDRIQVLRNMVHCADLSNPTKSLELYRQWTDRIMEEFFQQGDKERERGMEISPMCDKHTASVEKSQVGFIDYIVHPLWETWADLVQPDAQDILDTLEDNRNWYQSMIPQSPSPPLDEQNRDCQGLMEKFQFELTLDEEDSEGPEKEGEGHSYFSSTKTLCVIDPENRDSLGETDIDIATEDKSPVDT
Sequence of ATP-dependent 6-phosphofructokinase (Trypanosoma brucei brucei) (O15648 whole entry, looked up): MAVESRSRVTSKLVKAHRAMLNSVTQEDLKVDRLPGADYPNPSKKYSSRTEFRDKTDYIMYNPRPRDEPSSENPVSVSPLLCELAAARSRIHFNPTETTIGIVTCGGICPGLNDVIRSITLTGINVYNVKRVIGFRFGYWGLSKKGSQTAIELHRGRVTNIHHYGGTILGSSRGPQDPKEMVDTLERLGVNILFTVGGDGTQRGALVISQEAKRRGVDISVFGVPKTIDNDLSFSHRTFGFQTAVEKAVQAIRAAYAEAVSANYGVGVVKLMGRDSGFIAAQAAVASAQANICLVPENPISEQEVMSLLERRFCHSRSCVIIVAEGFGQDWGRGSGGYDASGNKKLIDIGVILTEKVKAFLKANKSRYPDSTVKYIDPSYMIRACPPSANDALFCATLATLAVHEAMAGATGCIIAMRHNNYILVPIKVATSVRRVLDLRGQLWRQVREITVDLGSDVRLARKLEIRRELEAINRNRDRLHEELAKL

Turning to `COc1ccc(CNc2ncncc2-c2ccccc2CN(C)C)c(OC)c1`, the result in test [1] and in test [5] was inactive. The Potency in [2] and in [3] was > 46 µM (inactive) each time. Besides, the Potency entry in [4] and in test [7] was “inactive” in each case. Further, the activity change, negative = inhibition in test [6] (at 57.5 µM (top of the series)) is 6.9% (inactive). Further, the results for the max response in [6] (setting [13]) and in [6] (setting [14]) were 9.69% and 19.6%, respectively.
In the case of `CC(C)(C)NC[C@@H](O)COc1ccccc1C1CCCC1`, the molecule was classed as inactive in [1], in test [9] and in test [10]. Further, the activity change, negative = inhibition in [8] is -6.56% (inactive); in test [6] (at 25.7 µM (top of the series)), 1.2% (inactive). Besides, the Potency in test [2] was 4.85 µM (active); in [3] it was > 20.6 µM (inactive); in [12] (parasite line B), 3.16 µM (active); in the test on CP217 it was 3.16 µM (active); in the test with CP238 it was 3.16 µM (active); with CP252, 3.16 µM (active). Moreover, the results for the Potency in the test with HB3 and with SC27B were 3.16 µM (active) and 3.55 µM (active), respectively. The Potency result in test [4], in [7] and in test [11] was “inactive” each time. For the same molecule, the results for the max response in test [6] (setting [13]) and in test [6] (setting [14]) were -14.9% and -12.5%, respectively.
`CCN[C@@H]1CN(CCCOC)S(=O)(=O)c2sc(S(N)(=O)=O)cc21`: the outcome in [1], in test [9], in test [5] and in [10] was inactive. The activity change, negative = inhibition in test [8] is -3.14% (inactive); in [6] (at 25.7 µM (top of the series)) it was 1.92% (inactive). The Potency in test [2] and in test [3] was > 20.6 µM (inactive) throughout. Moreover, the Potency entry (in test [4]; in test [7]; in test [11]; with C2A; with CP217; in the test with CP238) was “inactive” throughout. The Potency entry with CP250, in the test with CP252, with FAB9, with HB3 and with SC27B was “inactive” in each case. Further, the max response in [6] (setting [13]) is -3.42%; in test [6] (setting [14]) it was -8.18%. Besides, the activity, negative = inhibition in [12] (parasite line A) was -7.28% (inactive); in test [12] (parasite line B), 4.88% (inactive).
Regarding `CO[C@H]1[C@H](O[C@H]2O[C@@H](C)[C@@H](O[C@@H]3C[C@](C)(O)[C@H](O)[C@H](C)O3)[C@@H](N(C)C)[C@@H]2O)[C@@H](CC=O)C[C@@H](C)[C@@H](O[C@H]2CC[C@H](N(C)C)[C@H](C)O2)/C=C\C=C/C[C@@H](C)OC(=O)C[C@H]1O`, the call in test [1], in [9], in [5] and in test [10] was inactive. For the same molecule, the activity change, negative = inhibition is 7.86% (inactive) in test [8] and -1.68% (inactive) in test [6] (at 25.7 µM (top of the series)). In addition, the Potency in test [2] and in test [3] was > 20.6 µM (inactive) throughout. In addition, the Potency result (in test [4]; in test [7]; in test [11]; in the test on C2A; with CP238; with CP250) was “inactive” throughout. Moreover, the Potency result with FAB9, in the test on HB3 and with SC27B was “inactive” in each case. Also, the max response was -9.34% in test [6] (setting [13]) and -16.8% in test [6] (setting [14]). In test [12] (parasite line A), the activity, negative = inhibition is -18% (inactive).
For the molecule `CC[C@H]1NC(=O)c2cc(S(N)(=O)=O)c(Cl)cc2N1`, the molecule was classed as inactive in test [1], in test [9] and in [10]. The activity change, negative = inhibition in test [8] was -14.6% (inactive); in test [6] (at 25.7 µM (top of the series)) it was -1.77% (inactive). Also, the Potency in [2] and in test [3] was > 20.6 µM (inactive) in each case. Further, the Potency result (in test [4]; in test [7]; in [11]; with C2A; with CP217; in the test on CP238) was “inactive” throughout. For the same molecule, the Potency entry with CP250, in the test with CP252, with FAB9, in the test with HB3 and with SC27B was “inactive” throughout. Also, the max response in [6] (setting [13]) was 0.892%; in [6] (setting [14]) it was -1.37%. The activity, negative = inhibition is -8.58% (inactive) in test [12] (parasite line A) and 18.4% (inactive) in test [12] (parasite line B).
